90 compounds from PubChem BioAssay AID1259422 (The Scripps Research Institute Molecular Screening Center, 2018) can be followed below.

Where “and” joins values, the source holds several entries; their conditions need not be identical. Equal entries are not always repeated. The whole screen tested about 640,000 compounds, of which about 9,300 (1.5%) were called active. Many of the other results were omitted from the sample, so actives are more common in it than they were. Values without a mark were called inactive. No stated cut-off is given here; in the data, active means inhibition above about 32%; inactive means the rest.

This assay in a line: TEAD-YAP interaction inhibition, primary screen, TEAD-YAP interaction inhibitor project, luminescence, HEK-TIYL cells (AID 1259422).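 Further: 0% = median of test compound wells and 100% = reference inhibitor wells.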 The following applies: TEAD-Gal4/YAP UAS-luciferase luminescence, at 9.12 µM, stronger effect = higher value.
Take `O=C(Oc1cccc(NC(=O)c2ccccc2Cl)c1)c1ccc(Cl)c(S(=O)(=O)N2CCCCC2)c1`: the inhibition is -1.45%.
As for `Nc1ccc(Sc2ccccc2[N+](=O)[O-])cc1`, the inhibition was -0.16%.
As to `O=C(/C=C\c1ccccc1)N1CCN(Cc2nnnn2-c2cccc(F)c2)CC1`, the inhibition is 14.7%.
Take `CC(C)Cn1c(C2CC(=O)N(c3ccccc3)C2)nc2ccccc21` (stereo not given): the inhibition was 3.79%.
`CCCCCCOc1cccc(NC(=O)Cn2c(-c3nonc3N)nc3ccccc32)c1`: the inhibition is 10.4%.
`COc1cc2c(cc1OC)C1CN3CCc4cc(OC)c(OC)cc4C3CN1CC2` (stereo not given): the inhibition is 5.47%.
As for `Cc1ccc(NC(=O)CSc2nc3cc4c(cc3cc2C#N)OCCO4)cc1`, the inhibition is 20.6%.
`CCOc1ccccc1-c1noc(-c2cccs2)n1`: the inhibition is -16.8%.
In the case of `COc1cc(C(=O)N/N=C\c2ccc(-c3cccc(C(=O)O)c3)o2)cc(OC)c1OC` it was 64.9% (active); in that of `Cc1ccc(Nc2c(Cc3ccccc3)c(C)c(C#N)c3nc4ccccc4n23)cc1`, -19.3%.
`NC(=O)c1c(NC(=O)c2ccc(Br)o2)sc2c1CCCC2`: the inhibition was 3.19%.
For `CC(=O)c1ccc(OCc2cc(C(=O)NCc3cccc(-n4cccn4)c3)no2)cc1`, the inhibition is -59.7%.
With `CN(Cc1cccnc1)C(=O)c1cc(COc2ccc3ncccc3c2)on1`, the inhibition was 40.8% (active).
In the case of `CC(Nc1nc2c(c(=O)[nH]c(=O)n2C)n1Cc1ccccc1)c1ccccc1` (stereo not given) it was 0.86%; in that of `CCSCCOC(=O)C1=C(C)NC2=C(C(=O)CC(c3ccccc3)C2)C1c1ccccc1` (stereo not given), 7.09%.
With `COCCNc1nc(-c2ccc(C)cc2)ccc1C(=O)N1CCN(C)CC1`, the inhibition is -12%.
For the compound `CC(C)(C)c1ccc(NC(=O)CSc2cccc[n+]2[O-])cc1`, the inhibition is -49.2%.
Regarding `c1ccc(Nc2nc3ncnc(NCc4cccnc4)c3[nH]2)cc1`, the inhibition is -5.96%.
Take `N#C/C(=C/c1ccccc1F)C(=O)NCCc1c[nH]c2ccccc12`: the inhibition is 12.4%.
`COc1ccccc1N1CCN(CC(O)COc2ccc(C#N)cc2)CC1` (stereo not given): the inhibition was 0.33%.
In the case of `CC(C)C(=O)N=C1N=C2C=CC(Cl)=CN2Cc2ccccc21` it was -43.4%; in that of `COc1cc(C2CC(=O)Nc3cc4c(cc32)OCO4)ccc1O` (stereo not given), -0.17%.
For `CCC(C)n1c(N(C)Cc2ccccc2)nc2c1c(=O)[nH]c(=O)n2C` (stereo not given), the inhibition is 49.9% (active).
On to `COc1ccccc1NC(=O)N1CCC2(CC1)OCc1cc(SC)cc(C)c1O2`, for which the inhibition is 1.69%.
For `COc1ccc(C)cc1S(=O)(=O)N1CCN(c2cc(-n3ccnc3C)ncn2)CC1`, the inhibition was 41.4% (active).
For `COc1ccc(C(=O)N/N=C(\C)CC(=O)Nc2ccccc2)c(OC)c1`, the inhibition is -36.2%.
Take `O=C1CCCN1CCCNc1nc(Nc2ccccc2)c2ncn(-c3ccsc3)c2n1`: the inhibition was 8.67%.
As for `COc1cccc(/C=N/N=C2/NC(=O)CS2)c1O`, the inhibition was 58.3% (active).
In the case of `CCOc1ccc(C(=O)Nc2sc3c(c2C(N)=O)CC(C)CC3)cc1` (stereo not given), the inhibition is 2.83%.
`CC[C@H]1CN2CCc3cc(OC)c(OC)cc3[C@@H]2C[C@@H]1C[C@H]1NCCc2cc(OC)c(OC)cc21`: the inhibition is 99.4% (active) and 101% (active).
On to `Cc1ccc(-c2nc(CSCC(=O)N3CCC(C(N)=O)CC3)c(C)o2)cc1`, for which the inhibition is 10.6%.
With `CN1CCN(C(=O)c2cc(-c3cccs3)n(CC(=O)N3CCC(O)CC3)n2)CC1`, the inhibition was -2.96%.
For the compound `C=CCn1c(SCCC(=O)NCCc2ccccc2)nc2scc(-c3ccco3)c2c1=O`, the inhibition is -10.1%.
In the case of `CCCCc1ccc(-c2nc(C=Nc3cc([N+](=O)[O-])ccc3C)c(O)o2)cc1`, the inhibition is -9.75%.
In the case of `COc1ccccc1-n1nnc(C(=O)NC2CCCc3ccccc32)c1N` (stereo not given) it was 45.5% (active); in that of `CCN(CC)C(=O)C1CCCN(c2ncnc3c2cnn3-c2ccccc2)C1` (stereo not given), 34.1% (active).
For the compound `Cc1cc(/C=C2/C(=N)N3C=CSC3=NC2=O)c(C)n1-c1ccccc1F`, the inhibition is 86.4% (active).
Consider `Cc1sc(NC(=O)c2ccc(S(=O)(=O)N(C)c3ccccc3)cc2)c(C#N)c1C`, for which the inhibition was 3.35%.
With `COc1ccc(NC(=O)CCCc2nc(-c3ccc(OC)c(OC)c3)no2)cc1`, the inhibition was 1.43%.
Regarding `O=C(NC(=O)c1ccccn1)NC(c1ccccc1)c1ccccc1`, the inhibition was -3.05%.
For `CC(C)C[C@@H]1NC(=O)[C@@H]2C[C@H](NC(=O)Nc3ccccc3)CN2C1=O`, the inhibition was 3.71%.
In the case of `CCN1CCN(C(=O)c2sc3nc(C)nc(N4CCN(c5ccccn5)CC4)c3c2C)CC1` it was -1.03%.
As for `Cc1cccc(NC(=O)c2ccc(C)c(S(=O)(=O)N3CCCC3)c2)c1`, the inhibition is -31.9%.
With `CC1CN(CCC(=O)N2CCCN(C3Cc4ccccc4C3)CC2)Cc2ccccc2O1` (stereo not given), the inhibition was -10.5%.
With `CC(C)n1cnc2c(NC3CCN(Cc4ccccc4)CC3)nc(-c3ccc(N4CCOCC4)nc3)nc21`, the inhibition was 36.3% (active).
Consider `COc1ccc(/C=C2\SC(=O)N(Cc3ccc(C(=O)O)cc3)C2=O)cc1`, for which the inhibition is 1.76%.
Turning to `COc1ccc(NC(=O)CNC(=O)Cn2cnc3sc(C)cc3c2=O)c(OC)c1`, the inhibition was 7.78%.
For the compound `O=C(NCCOc1ccccc1)c1cnc(NCCCN2CCCC2=O)s1`, the inhibition is -45.5%.
Regarding `CNC(=O)COC(=O)c1c(Cl)cccc1Cl`, the inhibition is -0.51%.
As to `COc1cc(C2Nc3ccccc3NC3=C2C(=O)CC(c2ccccc2Cl)C3)cc(Cl)c1O` (stereo not given), the inhibition is 54.8% (active).
In the case of `COC1CCN(c2nc(CN3CCCC3c3nccs3)nc3ccc(Cl)cc23)CC1` (stereo not given) it was 42.9% (active).
`CCOC(=O)c1cccc(NC(=O)COc2ccccc2Br)c1`: the inhibition is 54.5% (active).
Turning to `O=C(Cn1c(=O)oc2cc(S(=O)(=O)NC3CCCC3)ccc21)N1CCCCCC1`, the inhibition is -0.34%.
In the case of `CCOC(=O)C1=C(C)NC2=C(C(=O)CC(C)(C)C2)C1c1cccs1` (stereo not given), the inhibition is 7.66%.
Regarding `Cc1nc(NCCCN2CCOCC2)cc(-c2ccccn2)n1`, the inhibition was 5.82%.
For `Fc1cccc(-c2nnc3ccc4cc(C(F)(F)F)ccc4n23)c1`, the inhibition was -12.5%.
On to `Cc1c(C(=O)Nc2ccc(F)cc2F)sc2ncnc(N3CCc4ccccc4C3)c12`, for which the inhibition was 12.9%.
Regarding `CCc1cc2c(=O)c(-c3ccc4c(c3)OCCCO4)coc2cc1OC`, the inhibition was -34.2%.
`COC(=O)c1cc(S(=O)(=O)Nc2ccc(C(C)=O)cc2)cn1C`: the inhibition is -5.94%.
In the case of `CCCOCc1c[nH]c(=O)[nH]c1=O` it was -4.81%; in that of `O=C(COc1ccc(CO)cc1)Nc1ccc(Cl)c(Cl)c1`, -15.9%; in that of `COC(=O)C(C)n1cnc2sc(-c3ccccc3)cc2c1=O` (stereo not given), -25.2%.
Regarding `CC1=C(C(=O)OCCOc2ccccc2)C(c2cccc(Cl)c2Cl)C2=C(CC(c3ccccc3)CC2=O)N1` (stereo not given), the inhibition was 5.89%.
As to `COc1ccc(CCn2c(SCC(=O)Nc3ccc(C)c(C)c3)nc3ccccc3c2=O)cc1OC`, the inhibition is 8.03%.
Regarding `O=C(CCl)Nc1c(C(=O)C2CC2)oc2ccccc12`, the inhibition was -1.47%.
As for `Cc1ccsc1C(=O)NCC1CCC2(CCN(C(=O)c3ccc(F)cc3)CC2)O1` (stereo not given), the inhibition is -0.6%.
As for `O=C(NCc1ccco1)c1ccc(N2CC3CC(C2)c2cccc(=O)n2C3)c(NC(=S)Nc2ccc(Cl)cc2Cl)c1` (stereo not given), the inhibition is -0.4%.
In the case of `CCN(CC(=O)Nc1ccccc1OC)Cc1nc2scc(-c3ccccc3)c2c(=O)[nH]1`, the inhibition was -1.6%.
In the case of `OCC1CCCN1c1nc(NC2CC2)c2ncn(-c3ccccc3)c2n1` (stereo not given) it was -46.6%; in that of `CCOc1ccccc1CN1CCOc2ccc(C(O)c3cccnc3)cc2C1` (stereo not given), 5.37%.
In the case of `O=C(Nc1ccc(Br)cc1)c1cc2ccccc2c(=O)o1` it was -8.82%; in that of `Cc1c(C(=O)NCC2CCCO2)sc2ncn(Cc3ccccc3F)c(=O)c12` (stereo not given), 2.38%; in that of `C/C(CC(=O)NC1CCCC1)=N\NC(=O)COc1cccc(C)c1`, -8.3%.
Regarding `COc1ccc(C2C3=C(CC(C)(C)CC3=O)N(CCc3ccccc3)C3=C2C(=O)CC(C)(C)C3)cc1`, the inhibition is 4.3%.
With `O=C(/C=C/c1ccc(F)cc1)NCCCCNC(=O)/C=C/c1ccc(F)cc1`, the inhibition is -6.73%.
In the case of `O=C(O)c1cccc(-c2cnc3ccc(NCc4ccc(F)cc4)nn23)c1` it was -7.03%; in that of `Cc1cc(/C=C2\Sc3ccccc3N2C)cc(C)[n+]1CCO`, 73.5% (active).
As for `Cn1cc(-c2ccc3cnc(Nc4ccc(-n5cnc(N6CCOCC6)n5)cc4)nc3c2-c2cnn(C)c2)cn1`, the inhibition was 88.5% (active).
Take `CCOC(=O)c1cnc2c(Cl)c(Cl)ccc2c1NCCOC(=O)c1cccnc1`: the inhibition is 0.48%.
Take `Cc1ccc(N2CCN(C(=O)c3c(F)cccc3Cl)CC2)nn1`: the inhibition is -8.28%.
For the compound `CCn1nc(C)c(CN2CCOc3ccc(C(O)c4cccnc4)cc3C2)c1C` (stereo not given), the inhibition is 36.6% (active).
In the case of `COc1ccccc1Nc1ncnc2c1cnn2-c1ccc(C)cc1` it was -73%; in that of `CCn1nnc2c1CCN(CC(O)C(C)(C)C)C2` (stereo not given), -9.09%; in that of `O=C(NCc1ccc(F)cc1)c1ccc2nc3[nH]c4ccccc4c3nc2c1`, 4.49%.
In the case of `O=C(Nc1ccc(N2CCOCC2)c(Cl)c1)c1ccc(-c2ccccc2[N+](=O)[O-])o1` it was 11.7%; in that of `CCOc1ccc(S(=O)(=O)Nc2cc(C)cc(C)c2)cc1`, -1.15%.
For `C/C(=C\c1ccccc1)C(=O)Nc1ccccc1C(=O)O`, the inhibition was 36.6% (active).
In the case of `COc1ccc(OC)c(C2C=C(c3ccc(Br)cc3)Nc3ncnn32)c1` (stereo not given) it was 3.26%; in that of `CC(=O)N1CCC(N(C(=O)CSCCNC(=O)c2ccccc2Cl)C2CC2)CC1`, 2.5%; in that of `OC1CCN(c2ccnc3c(-c4cccc(C(F)(F)F)c4)cnn23)CC1`, 10%.

As a reminder, the inhibition is the relative decrease from the control value, in per cent.
